Drawing on ChEMBL document CHEMBL3988442, “University of Dundee, Small-Polar-MMV Screening Library” (2021), this text covers Percent Effect for 40 compounds.

The first assay addresses T1, Aspartate--tRNA(Asp/Asn) ligase (Mycobacterium tuberculosis (strain ATCC 25618 / H37Rv)) (UniProt P9WFW3).
T1 sequence (whole entry): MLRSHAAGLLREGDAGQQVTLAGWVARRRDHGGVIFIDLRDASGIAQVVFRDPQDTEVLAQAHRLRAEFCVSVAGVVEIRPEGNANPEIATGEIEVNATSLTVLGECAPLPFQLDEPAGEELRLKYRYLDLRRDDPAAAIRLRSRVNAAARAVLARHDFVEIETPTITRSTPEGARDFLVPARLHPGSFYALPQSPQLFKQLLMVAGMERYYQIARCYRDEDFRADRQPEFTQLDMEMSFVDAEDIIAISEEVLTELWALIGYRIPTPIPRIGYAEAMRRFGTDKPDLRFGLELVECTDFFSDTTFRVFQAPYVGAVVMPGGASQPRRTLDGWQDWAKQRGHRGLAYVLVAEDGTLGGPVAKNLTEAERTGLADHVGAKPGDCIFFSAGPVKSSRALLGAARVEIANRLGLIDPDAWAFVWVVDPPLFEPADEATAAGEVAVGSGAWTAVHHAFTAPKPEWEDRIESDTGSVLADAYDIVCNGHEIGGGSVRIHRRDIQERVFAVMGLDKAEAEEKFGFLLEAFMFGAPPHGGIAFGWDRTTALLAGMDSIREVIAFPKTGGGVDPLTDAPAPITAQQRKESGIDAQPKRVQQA
Nature of the assay: Assay for Asp RNA synthetase-1 from Mycobacterium tuberculosis. The following applies: 30 µM. Further details: scale not given: direction of the effect not stated beside the values. It counts as functional.
Regarding `CC(=O)N1CC(=O)N(c2ccccc2)CC12CCN(CC1CC1)C2` (stereo not given), the Percent Effect is 13.8%.

Consider `Cc1ccc(-n2nnc(CC(=O)N3CCOCC3)c2C)cc1`, for which the Percent Effect is 2.26%.

Turning to `c1coc(CN2C[C@H](OCC3CCOCC3)[C@H]3COC[C@H]32)c1`, the Percent Effect was 1.73%.

For `Cc1cc2c(cc1C)C(NCc1nnc3n1CCCCC3)CCCO2` (stereo not given), the Percent Effect worked out at 0.212%.

In the case of `COc1ccccc1C(O)CNC(=O)NCc1cccnc1OC` (stereo not given), the Percent Effect is -0.742%.

For the compound `CCN(C)c1ncnc2c1CCN(C(=O)c1ccno1)CC2`, the Percent Effect was determined as 7.02%.

For the compound `O=C(CCCc1cn[nH]c1)N1CCOCC(O)C1` (stereo not given), the Percent Effect was 5.55%.

For `CC(C(=O)NCCOc1ccc2c(c1)OCO2)n1cncn1` (stereo not given), the Percent Effect was -7.68%.

As to `Cc1cc(CN(C)C(=O)NC2CCN(Cc3ccccc3)C2)no1` (stereo not given), the Percent Effect was found to be 2.94%.

Regarding `Cc1cc(NC(=O)NCC(O)c2ccc(Cl)cc2Cl)n(C)n1` (stereo not given), the Percent Effect is -2.66%.

As to `COc1c(CNCCNC(=O)Cc2ccc(F)cc2)c(C)nn1C`, the Percent Effect was found to be 1.84%.

On to `Cc1nc(C)n(CC2CCCN(CCc3ccncc3)C2)n1` (stereo not given), for which the Percent Effect is 0.891%.

On to `O=C(NCC1CCOCC1)[C@@H]1C[C@@H]2CCN(Cc3ccco3)C[C@H]2O1`, for which the Percent Effect amounted to 0.32%.

As for `Cc1cc(C2CCCN(C(=O)c3cnccn3)C2)ccn1` (stereo not given), the Percent Effect was -0.521%.

For `CC1CCCN(C(=O)c2cccc(CS(C)(=O)=O)c2)C1` (stereo not given), the Percent Effect is -4.9%.

Consider `Cc1nn(C)c(Cl)c1C(=O)NCC(c1ccsc1)N(C)C` (stereo not given), for which the Percent Effect was -6.11%.

As for `CC(C)N1CC(C(=O)NCCOc2ccc3c(c2)OCO3)CC1=O` (stereo not given), the Percent Effect was -3.6%.

As to `Cn1ncc2c1NC(=O)CC2c1ccc(O)cc1` (stereo not given), the Percent Effect amounted to 0.0331%.

Turning to `COC(=O)CNC(=O)CSCc1nc(O)c2c(C)c(C)sc2n1`, the Percent Effect is -0.261%.

`O=C(CN1CCOC(Cn2cccn2)C1)Nc1nccs1` (stereo not given): the Percent Effect is -4.87%.

In another assay the target is Shiga toxin 2 (Escherichia coli O157:H7) (UniProt P09385+P09386). Nature of the assay: E. coli 0.157:H7 Shiga Toxin SOP - stx2 screening assay. Further details: scale not given: direction of the effect not stated beside the values. The settings on record: 30 µM. The assay is classed as functional.
As to `Cn1cccc1C(=O)N1CCCC2(CCCN2Cc2cccnc2)C1` (stereo not given), the Percent Effect was determined as 19.4%.

Take `CN(c1ccncn1)C1CC2(CCN(C(=O)CCc3cccs3)C2)C1` (stereo not given): the Percent Effect was -23.3%.

Consider `Cc1nc(C)c(C(=O)N2CCCC2c2nnc3n2CCCCC3)s1` (stereo not given), for which the Percent Effect was -17.2%.

As to `Cc1ccnc(OCC(=O)N2CCC(C(N)=O)CC2)n1`, the Percent Effect came to 1.84%.

With `CN(C)CC1CN(c2ncnc3[nH]ccc23)CCO1` (stereo not given), the Percent Effect was -33.5%.

`CNc1cc2c(nn1)CCN(C(=O)c1ccc(-n3nccc3C)cc1)C2`: the Percent Effect amounted to 26.8%.

With `COc1cccc(C(=O)N2CCCCC2CNC(N)=O)c1` (stereo not given), the Percent Effect is 26.9%.

For the compound `CCc1[nH]ncc1C(=O)N1CCCC(n2cccn2)C1` (stereo not given), the Percent Effect was 3.89%.

In the case of `O=C(c1cccs1)N1C[C@H]2CC[C@@]3(N=C(c4ccccc4)NC3=O)[C@H]2C1`, the Percent Effect was -42.8%.

For `Cc1noc(NC(=O)c2ccc(Br)cc2)n1`, the Percent Effect came out at 54.5%.

As to `COc1ccc(CC(=O)N2C[C@@H]3COC[C@]3(CN(C)C)C2)cc1`, the Percent Effect was -4.41%.

On to `Cc1cnc(CN2CCCC(c3cc(C(N)=O)[nH]n3)C2)o1` (stereo not given), for which the Percent Effect is 13.4%.

As for `CCc1nc(CN(C)C2CCN(Cc3cnc(C)cn3)C2)no1` (stereo not given), the Percent Effect was -48.2%.

With `CCn1nnc2c1C(COC)CN(C(=O)COc1ccccc1)C2` (stereo not given), the Percent Effect was -31.2%.

`O=C(COc1coc(CN2CCCCC2)cc1=O)Nc1ccccc1Cl`: the Percent Effect was -4.27%.

As to `Cc1nc(CO[C@@H]2CN(Cc3cnn(C)c3)[C@@H]3COC[C@@H]32)cs1`, the Percent Effect was -3.46%.

For the compound `c1ccc(-c2nnc(CNCCn3cccn3)o2)cc1`, the Percent Effect came to 0.764%.

On to `COCC1c2c(cnn2C)CCN1Cc1ccc(F)cc1` (stereo not given), for which the Percent Effect is -4.17%.

Turning to `CCc1ncc2c(n1)CN(C(=O)COC)C2`, the Percent Effect was -5.79%.

As for `c1cc2c(cc1C1CCCN1Cc1nnnn1C1CC1)OCCO2` (stereo not given), the Percent Effect was 3.61%.

For `CC(=O)N1CC(=O)N(c2ccccc2)CC12CCN(CC1CC1)C2` (stereo not given), the Percent Effect was -1.67%.

Turning to `Cc1ccc(-n2nnc(CC(=O)N3CCOCC3)c2C)cc1`, the Percent Effect was -28%.

Turning to `c1coc(CN2C[C@H](OCC3CCOCC3)[C@H]3COC[C@H]32)c1`, the Percent Effect came to 12.6%.

As to `Cc1cc2c(cc1C)C(NCc1nnc3n1CCCCC3)CCCO2` (stereo not given), the Percent Effect is -2.95%.

For the compound `COc1ccccc1C(O)CNC(=O)NCc1cccnc1OC` (stereo not given), the Percent Effect was 9.52%.

In the case of `CCN(C)c1ncnc2c1CCN(C(=O)c1ccno1)CC2`, the Percent Effect was -5.46%.

With `O=C(CCCc1cn[nH]c1)N1CCOCC(O)C1` (stereo not given), the Percent Effect stood at 5.53%.

Take `CC(C(=O)NCCOc1ccc2c(c1)OCO2)n1cncn1` (stereo not given): the Percent Effect was -4.93%.

As to `Cc1cc(CN(C)C(=O)NC2CCN(Cc3ccccc3)C2)no1` (stereo not given), the Percent Effect is -10.9%.

As to `Cc1cc(NC(=O)NCC(O)c2ccc(Cl)cc2Cl)n(C)n1` (stereo not given), the Percent Effect was 24.8%.

On to `COc1c(CNCCNC(=O)Cc2ccc(F)cc2)c(C)nn1C`, for which the Percent Effect was 30.8%.

For the compound `Cc1nc(C)n(CC2CCCN(CCc3ccncc3)C2)n1` (stereo not given), the Percent Effect is -14.2%.

For the compound `O=C(NCC1CCOCC1)[C@@H]1C[C@@H]2CCN(Cc3ccco3)C[C@H]2O1`, the Percent Effect was found to be 4.1%.

With `Cc1cc(C2CCCN(C(=O)c3cnccn3)C2)ccn1` (stereo not given), the Percent Effect is -14.3%.

For the compound `CC1CCCN(C(=O)c2cccc(CS(C)(=O)=O)c2)C1` (stereo not given), the Percent Effect was -32%.
